Laboratory results as given in PubChem BioAssay (EPA / NIEHS).
Inconclusive results are not listed. Activity calls are given as the source filed them. The calls were made as follows, unless noted: active = hit-call score of the fitted dose curve at least 0.9, where 1 is the maximum; inactive = score below 0.9.

How the values were obtained:
[1] = biological target: Glucocorticoid receptor (Homo sapiens) (UniProt P04150); test: ATG_GR_TRANS: Attagene TRANS-FACTORIAL HepG2 Assay for human Glucocorticoid Receptor (GR) (AID 2282978; active = hit-call score of the fitted dose curve at least 0.9, where 1 is the maximum;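 also: activators score as hits since higher reporter transcript over DMSO is fitted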); conditions: HepG2 Attagene TRANS GR reporter, mRNA transcription
Outline: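 HepG2 cells transiently transfected with GAL4-UAS reporter units and exogenous GR-Gal4 chimera, dosed 24 h. Reporter mRNA by RT-PCR, FAM labeling, HpaI digest and capillary electrophoresis; gain-of-signal fit versus DMSO.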

[2] = biological target: Oxysterols receptor LXR-alpha (Homo sapiens) (UniProt Q13133); test: ATG_LXRa_TRANS: Attagene TRANS-FACTORIAL HepG2 Assay for human Liver X Receptor alpha (LXRa) (AID 2282980; active = hit-call score of the fitted dose curve at least 0.9, where 1 is the maximum); conditions: HepG2 Attagene TRANS reporter, LXRa transactivation
Outline: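 Transfect HepG2 with GAL4-UAS multiplex reporter constructs (TRANS format, chimeric receptor-GAL4); treat 24 h; extract RNA, reverse-transcribe, PCR-amplify, FAM-label, HpaI-digest; resolve fragments by capillary electrophoresis. Upward response vs DMSO.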

[3] = biological target: Oxysterols receptor LXR-beta (Homo sapiens) (UniProt P55055); test: ATG_LXRb_TRANS: Attagene TRANS-FACTORIAL HepG2 Assay for human Liver X Receptor beta (LXRb) (AID 2282981; active = hit-call score of the fitted dose curve at least 0.9, where 1 is the maximum); conditions: HepG2 Attagene TRANS GAL4-LXRb reporter, mRNA
Outline: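 HepG2 cells transiently transfected with multiple reporter transcription units carrying chimeric NR-Gal4 proteins acting on GAL4-UAS reporters; compound exposure 24 h. Reporter mRNA quantified by RT-PCR, 6-FAM labelling, HpaI digestion and capillary electrophoresis; gain of signal versus DMSO.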

[4] = ATG_M_32_TRANS: Attagene TRANS-FACTORIAL HepG2 Assay for M32 Transcription Factor (Internal Marker) (AID 2282984; active = hit-call score of the fitted dose curve at least 0.9, where 1 is the maximum;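 also: transcript level of a background control reporter unit measured by RT-PCR and capillary electrophoresis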); conditions: HepG2 Attagene TRANS M32 internal marker reporter
Outline: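 HepG2 cells transiently transfected with multiple GAL4-UAS reporter transcription units, dosed for 24 hours; reporter mRNA quantified by RT-PCR, 6-FAM primer extension, HpaI digestion and capillary electrophoresis. Gain-of-signal fitted versus DMSO baseline; internal background-control marker.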

[5] = biological target: Nuclear receptor subfamily 4 group A member 2 (Homo sapiens) (UniProt P43354); test: ATG_NURR1_TRANS: Attagene TRANS-FACTORIAL HepG2 Assay for human Nuclear Receptor Related Protein 1 (NURR1) (AID 2282985; active = hit-call score of the fitted dose curve at least 0.9, where 1 is the maximum); conditions: HepG2 Attagene TRANS reporter, mRNA readout
Outline: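 HepG2 cells transiently transfected with GAL4-UAS reporter units and chimeric NR-Gal4 constructs; chemical exposure 24 h. Reporter mRNA quantified by RT-PCR, fluorescent labelling and capillary electrophoresis; gain of signal fitted relative to DMSO baseline.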

[6] = biological target: Transcriptional activator Myb (Homo sapiens) (UniProt P10242); test: ATG_Myb_CIS: Attagene CIS-FACTORIAL HepG2 Assay for human Myeloblastosis (Myb) Proto-Oncogene Transcription Factor (AID 2282986); conditions: HepG2 Attagene CIS-FACTORIAL Myb reporter transcription; actives raise or lower the signal
Outline: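 Transiently transfected HepG2 cells carrying a multiplexed cis-promoter reporter set report endogenous Myb activity after 24 h compound exposure. Reporter mRNA is read by RT-PCR with capillary electrophoresis of fluorescent products, fitted bidirectionally against DMSO.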

[7] = biological target: Nuclear respiratory factor 1 (Homo sapiens) (UniProt Q16656); test: ATG_NRF1_CIS: Attagene CIS-FACTORIAL HepG2 Assay for human Nuclear Respiratory Factor 1 (NRF1) Orphan Gene (AID 2282987); conditions: HepG2 NRF1 cis-element reporter, Attagene multiplex; actives raise or lower the signal
Outline: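 HepG2 cells transiently transfected with multiple cis-regulated reporter units, exposed 24 h. Reporter mRNAs measured by RT-PCR, fluorescent labelling, HpaI digestion and capillary electrophoresis; bidirectional fitting against DMSO.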

[8] = ATG_NFI_CIS: Attagene CIS-FACTORIAL HepG2 Assay for human Nuclear Factor I (NFI) (AID 2282989); conditions: HepG2 cis-regulatory reporter, NFI response element transcription; actives raise or lower the signal
Outline: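 Transient MRTU transfection of HepG2 → 24 h chemical dosing → total RNA, oligo(dT) RT → PCR, 6-FAM primer extension, HpaI cut → capillary electrophoresis. Endpoint fitted bidirectionally relative to DMSO.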

[9] = biological target: Myc proto-oncogene protein (Homo sapiens) (UniProt P01106); test: ATG_Myc_CIS: Attagene CIS-FACTORIAL HepG2 Assay for human Myelocytomatosis (Myc) Proto-Oncogene Transcription Factor (AID 2282990); conditions: HepG2, Attagene cis-reporter transcription factor activity; actives raise or lower the signal
Outline: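 Multiplexed cis-reporter transcription in HepG2 cells after 24 h chemical treatment. Reporter mRNA measured by RT-PCR and capillary electrophoresis fluorescence; activity fitted bidirectionally against DMSO control.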

[10] = ATG_NF_kB_CIS: Attagene CIS-FACTORIAL HepG2 Assay for human Nuclear Factor Kappa B (NF-kB) (AID 2282991); conditions: HepG2 Attagene cis-factorial NF-kB reporter mRNA; actives raise or lower the signal
Outline: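 HepG2 cells transfected with cis-promoter-driven reporter units, so endogenous transcription factor activity is measured. Reporter mRNA quantified 24 h after dosing by RT-PCR and capillary electrophoresis, with bidirectional fitting against DMSO.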

[11] = ATG_NRF2_ARE_CIS: Attagene CIS-FACTORIAL HepG2 Assay for human Nuclear Factor Erythroid 2 Related Factor 2 (NFR2) response to Antioxidant Response Elements (ARE) (AID 2282992); conditions: HepG2 Attagene ARE/NRF2 reporter, transcription factor activity; actives raise or lower the signal
Outline: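 Cis-factorial assay: transfected HepG2 reporter library, 24 h dosing, mRNA readout via RT-PCR/CE; DMSO-referenced bidirectional analysis.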

[12] = biological target: Cellular tumor antigen p53 (Homo sapiens) (UniProt P04637); test: ATG_p53_CIS: Attagene CIS-FACTORIAL HepG2 Assay for human p53 Transcription Factor (AID 2282994); conditions: HepG2 p53 cis-element reporter, Attagene mRNA; actives raise or lower the signal
Outline: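 Using HepG2 hepatoma cells carrying cis-acting multiplexed reporters, mRNA induction is detected after a 24 h exposure. Gain- and loss-of-signal responses are fitted relative to DMSO-treated cells.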

[13] = ATG_M_06_TRANS: Attagene TRANS-FACTORIAL HepG2 Assay for M06 Transcription Factor (Internal Marker) (AID 2282983; active = hit-call score of the fitted dose curve at least 0.9, where 1 is the maximum;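 also: reporter transcript level by RT-PCR then capillary electrophoresis fluorescence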); conditions: HepG2 Attagene TRANS M06 internal marker reporter
Outline: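 Transfect HepG2 with MRTUs → dose compounds 24 h → isolate RNA, oligo(dT) RT → PCR with reporter primers → 6-FAM primer extension → HpaI digest → CE fragment analysis. Positive direction vs DMSO.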

[14] = ATG_Oct_MLP_CIS: Attagene CIS-FACTORIAL HepG2 Assay for human Octamer-Binding Transcription Factor (Oct) (AID 2282993); conditions: HepG2 Attagene cis-factorial Oct reporter, mRNA; actives raise or lower the signal
Outline: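 Transient MRTU transfection of HepG2 → 24 h compound treatment → RNA isolation, reverse transcription, PCR → 6-FAM primer extension, HpaI digest → capillary electrophoresis. Activity fitted both directions against DMSO.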

[15] = biological target: Hepatocyte nuclear factor 4-alpha (Homo sapiens) (UniProt P41235); test: ATG_HNF4a_TRANS: Attagene TRANS-FACTORIAL HepG2 Assay for human Hepatocyte Nuclear Factor 4 alpha (HNF4a) (AID 2282982; active = hit-call score of the fitted dose curve at least 0.9, where 1 is the maximum); conditions: HepG2 HNF4a transactivation reporter, mRNA readout
Outline: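 HepG2 cells transiently transfected with multiplexed GAL4-UAS reporter units responsive to chimeric NR-GAL4 proteins; compound exposure 24 h. Reporter mRNA quantified by RT-PCR, 6-FAM labelling, HpaI digestion and capillary electrophoresis; gain of signal versus DMSO baseline.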

[16] = biological target: Bile acid receptor (Homo sapiens) (UniProt Q96RI1); test: ATG_FXR_TRANS: Attagene TRANS-FACTORIAL HepG2 Assay for Farnesoid X Receptor (FXR) (AID 2282979; active = hit-call score of the fitted dose curve at least 0.9, where 1 is the maximum;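 also: hits raise reporter mRNA above DMSO so AC50 marks FXR activation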); conditions: HepG2 Attagene TRANS FXR-GAL4 reporter transcription
Outline: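 Transient transfection of HepG2 with multiplexed GAL4-UAS reporter units; exogenous FXR-GAL4 chimera. Dose 24 h → TriZol RNA → oligo(dT) RT → PCR, 6-FAM primer extension, HpaI cut → CE. Gain vs DMSO.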

[17] = BSK_3C_TissueFactor: BioMAP Diversity Plus: 3C Assay for Tissue Factor Biomarker Activity (AID 2282997); conditions: BioMAP 3C HUVEC, tissue factor biomarker readout; actives raise or lower the signal
Outline: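 ELISA read-out of Tissue Factor levels on human umbilical vein endothelium collected 24 h after chemical dosing. Gain or loss of signal was fitted relative to DMSO.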

[18] = BSK_3C_uPAR: BioMAP Diversity Plus: 3C Assay for Urokinase-type plasminogen activator receptor (uPAR) Biomarker Activity (AID 2282998); conditions: BioMAP 3C HUVEC, uPAR biomarker ELISA; actives raise or lower the signal
Outline: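 ELISA readout of uPAR on human vascular endothelium (umbilical vein primary cells), taken 24 h after chemical dosing. Increases and decreases are both fitted relative to DMSO vehicle.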

[19] = BSK_3C_VCAM1: BioMAP Diversity Plus: 3C Assay for Vascular cell adhesion molecule 1 (VCAM1) Biomarker Activity (AID 2282999); conditions: BioMAP 3C HUVEC, VCAM1 ELISA, cytokine-stimulated; actives raise or lower the signal
Outline: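 Human umbilical vein endothelial cells were dosed with compound for 24 h, after which cell-surface VCAM-1 was quantified by ELISA. Bidirectional curve fitting used DMSO as negative control and activity baseline.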

[20] = BSK_4H_Eotaxin3: BioMAP Diversity Plus: 4H Assay for Eotaxin 3 Biomarker Activity (AID 2283000); conditions: primary human endothelial cells (HUVEC); actives raise or lower the signal
Outline: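 Chemicals were added to human umbilical vein endothelium cultures, and Eotaxin-3 was quantified by ELISA at 24 h. Values were derived by bidirectional fitting with DMSO serving as negative control and activity baseline.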

Nuclear respiratory factor 1 (Homo sapiens), sequence (Q16656 whole entry, looked up): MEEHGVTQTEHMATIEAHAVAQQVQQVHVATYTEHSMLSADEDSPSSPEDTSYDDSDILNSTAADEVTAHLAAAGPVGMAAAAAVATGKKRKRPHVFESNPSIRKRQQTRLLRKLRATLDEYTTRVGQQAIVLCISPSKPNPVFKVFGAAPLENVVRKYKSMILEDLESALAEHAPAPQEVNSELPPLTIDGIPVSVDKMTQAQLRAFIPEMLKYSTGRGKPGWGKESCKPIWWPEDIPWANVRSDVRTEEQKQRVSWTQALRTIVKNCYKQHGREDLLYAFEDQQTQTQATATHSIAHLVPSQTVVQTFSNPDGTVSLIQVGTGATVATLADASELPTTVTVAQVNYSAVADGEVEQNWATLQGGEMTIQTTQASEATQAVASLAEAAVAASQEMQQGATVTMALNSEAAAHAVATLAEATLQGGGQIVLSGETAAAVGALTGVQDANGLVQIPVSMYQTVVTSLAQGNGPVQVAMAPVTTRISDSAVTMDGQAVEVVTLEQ
Oxysterols receptor LXR-beta (Homo sapiens), sequence (P55055 whole entry, looked up, the tested form may be a part): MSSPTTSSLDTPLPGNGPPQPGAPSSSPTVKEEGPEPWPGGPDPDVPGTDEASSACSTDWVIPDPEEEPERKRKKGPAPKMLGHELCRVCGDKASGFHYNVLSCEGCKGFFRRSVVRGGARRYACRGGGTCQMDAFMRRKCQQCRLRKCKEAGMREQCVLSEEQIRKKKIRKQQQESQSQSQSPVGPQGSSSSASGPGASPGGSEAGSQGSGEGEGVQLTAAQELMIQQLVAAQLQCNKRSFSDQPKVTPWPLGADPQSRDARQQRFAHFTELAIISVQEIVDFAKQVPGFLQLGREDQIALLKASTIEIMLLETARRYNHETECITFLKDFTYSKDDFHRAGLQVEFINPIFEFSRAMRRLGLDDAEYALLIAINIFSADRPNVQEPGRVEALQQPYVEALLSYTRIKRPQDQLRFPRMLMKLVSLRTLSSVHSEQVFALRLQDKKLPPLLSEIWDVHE
Oxysterols receptor LXR-alpha (Homo sapiens), sequence (Q13133 whole entry, looked up, the tested form may be a part): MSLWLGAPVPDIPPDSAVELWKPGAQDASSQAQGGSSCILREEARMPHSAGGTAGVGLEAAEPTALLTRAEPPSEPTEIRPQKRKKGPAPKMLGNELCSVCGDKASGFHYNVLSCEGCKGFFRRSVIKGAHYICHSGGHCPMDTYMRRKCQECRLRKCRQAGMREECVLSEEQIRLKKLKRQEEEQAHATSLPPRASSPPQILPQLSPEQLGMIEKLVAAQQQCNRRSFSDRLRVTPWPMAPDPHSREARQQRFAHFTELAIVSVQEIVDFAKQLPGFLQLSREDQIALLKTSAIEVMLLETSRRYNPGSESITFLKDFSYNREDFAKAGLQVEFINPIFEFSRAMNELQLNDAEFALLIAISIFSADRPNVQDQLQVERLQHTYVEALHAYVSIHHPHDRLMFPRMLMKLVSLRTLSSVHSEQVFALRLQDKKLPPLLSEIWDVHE
Myc proto-oncogene protein (Homo sapiens), sequence (P01106 whole entry, looked up): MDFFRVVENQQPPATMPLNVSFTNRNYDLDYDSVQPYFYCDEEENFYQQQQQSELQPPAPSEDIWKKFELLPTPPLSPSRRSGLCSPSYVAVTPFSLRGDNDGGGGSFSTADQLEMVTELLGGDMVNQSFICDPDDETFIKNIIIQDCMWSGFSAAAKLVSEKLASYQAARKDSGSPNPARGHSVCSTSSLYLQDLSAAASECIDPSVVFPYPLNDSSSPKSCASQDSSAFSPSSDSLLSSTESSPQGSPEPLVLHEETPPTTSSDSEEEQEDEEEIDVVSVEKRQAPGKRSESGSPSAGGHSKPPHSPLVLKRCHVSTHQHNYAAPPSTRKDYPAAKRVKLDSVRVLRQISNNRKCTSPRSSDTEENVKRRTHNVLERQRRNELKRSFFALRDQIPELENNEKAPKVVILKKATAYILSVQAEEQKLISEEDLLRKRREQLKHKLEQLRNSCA
Cellular tumor antigen p53 (Homo sapiens), sequence (P04637 whole entry, looked up): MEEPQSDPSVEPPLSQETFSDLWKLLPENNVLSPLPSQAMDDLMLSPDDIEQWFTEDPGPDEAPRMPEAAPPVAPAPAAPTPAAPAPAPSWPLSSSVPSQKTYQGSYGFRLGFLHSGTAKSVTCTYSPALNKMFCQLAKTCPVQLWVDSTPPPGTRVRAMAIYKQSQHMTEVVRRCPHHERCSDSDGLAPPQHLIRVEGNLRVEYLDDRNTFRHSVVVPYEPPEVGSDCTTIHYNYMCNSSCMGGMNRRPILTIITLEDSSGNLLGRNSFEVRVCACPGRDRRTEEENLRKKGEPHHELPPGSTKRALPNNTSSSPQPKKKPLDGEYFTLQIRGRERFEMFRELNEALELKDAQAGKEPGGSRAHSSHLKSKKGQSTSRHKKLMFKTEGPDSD
Glucocorticoid receptor (Homo sapiens), sequence (P04150 whole entry, looked up, the tested form may be a part): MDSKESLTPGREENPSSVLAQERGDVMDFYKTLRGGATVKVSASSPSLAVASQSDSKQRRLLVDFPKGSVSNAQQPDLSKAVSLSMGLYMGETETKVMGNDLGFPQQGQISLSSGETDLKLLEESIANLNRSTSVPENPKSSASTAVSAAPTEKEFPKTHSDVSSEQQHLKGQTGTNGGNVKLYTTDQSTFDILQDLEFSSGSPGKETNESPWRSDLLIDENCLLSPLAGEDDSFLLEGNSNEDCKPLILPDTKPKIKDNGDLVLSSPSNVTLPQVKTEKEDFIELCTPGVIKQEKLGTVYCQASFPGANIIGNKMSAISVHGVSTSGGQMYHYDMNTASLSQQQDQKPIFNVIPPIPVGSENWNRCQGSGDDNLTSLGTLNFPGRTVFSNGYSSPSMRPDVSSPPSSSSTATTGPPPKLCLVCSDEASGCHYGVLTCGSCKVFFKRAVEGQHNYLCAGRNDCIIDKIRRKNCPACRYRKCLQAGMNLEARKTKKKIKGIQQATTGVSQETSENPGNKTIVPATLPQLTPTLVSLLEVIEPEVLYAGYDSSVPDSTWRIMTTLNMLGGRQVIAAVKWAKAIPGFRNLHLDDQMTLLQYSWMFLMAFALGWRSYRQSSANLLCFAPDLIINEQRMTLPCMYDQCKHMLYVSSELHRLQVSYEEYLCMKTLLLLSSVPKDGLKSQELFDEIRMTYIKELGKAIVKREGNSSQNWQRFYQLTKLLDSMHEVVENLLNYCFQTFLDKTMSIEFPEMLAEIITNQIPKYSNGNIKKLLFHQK
Nuclear receptor subfamily 4 group A member 2 (Homo sapiens), sequence (P43354 whole entry, looked up, the tested form may be a part): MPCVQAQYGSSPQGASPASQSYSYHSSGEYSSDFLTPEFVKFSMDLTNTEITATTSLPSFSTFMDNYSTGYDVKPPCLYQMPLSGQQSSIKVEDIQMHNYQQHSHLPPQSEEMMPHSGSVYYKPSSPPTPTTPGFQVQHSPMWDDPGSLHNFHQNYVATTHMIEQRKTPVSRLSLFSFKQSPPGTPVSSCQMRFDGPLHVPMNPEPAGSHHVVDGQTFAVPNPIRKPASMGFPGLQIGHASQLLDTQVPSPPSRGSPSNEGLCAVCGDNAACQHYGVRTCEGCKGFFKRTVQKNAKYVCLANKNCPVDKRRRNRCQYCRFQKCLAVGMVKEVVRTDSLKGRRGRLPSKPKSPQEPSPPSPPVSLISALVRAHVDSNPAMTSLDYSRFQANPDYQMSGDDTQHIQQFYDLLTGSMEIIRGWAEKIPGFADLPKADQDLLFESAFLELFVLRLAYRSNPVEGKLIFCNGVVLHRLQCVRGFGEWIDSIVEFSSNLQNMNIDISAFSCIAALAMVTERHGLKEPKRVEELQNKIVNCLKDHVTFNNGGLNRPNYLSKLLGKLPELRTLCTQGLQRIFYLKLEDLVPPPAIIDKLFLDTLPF
Bile acid receptor (Homo sapiens), sequence (Q96RI1 whole entry, looked up, the tested form may be a part): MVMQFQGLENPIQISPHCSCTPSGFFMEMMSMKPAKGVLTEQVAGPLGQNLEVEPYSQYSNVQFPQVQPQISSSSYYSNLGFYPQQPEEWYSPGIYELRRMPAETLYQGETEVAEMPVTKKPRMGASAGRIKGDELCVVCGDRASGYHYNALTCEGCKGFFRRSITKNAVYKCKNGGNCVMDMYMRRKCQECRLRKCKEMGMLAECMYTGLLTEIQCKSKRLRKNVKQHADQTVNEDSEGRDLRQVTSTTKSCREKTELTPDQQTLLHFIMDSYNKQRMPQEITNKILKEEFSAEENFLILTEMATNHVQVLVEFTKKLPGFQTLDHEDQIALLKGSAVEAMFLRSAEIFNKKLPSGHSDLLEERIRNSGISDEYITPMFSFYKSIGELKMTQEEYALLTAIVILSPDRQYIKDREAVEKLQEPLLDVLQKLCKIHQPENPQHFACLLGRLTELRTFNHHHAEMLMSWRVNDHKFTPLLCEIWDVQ
Transcriptional activator Myb (Homo sapiens), sequence (P10242 whole entry, looked up): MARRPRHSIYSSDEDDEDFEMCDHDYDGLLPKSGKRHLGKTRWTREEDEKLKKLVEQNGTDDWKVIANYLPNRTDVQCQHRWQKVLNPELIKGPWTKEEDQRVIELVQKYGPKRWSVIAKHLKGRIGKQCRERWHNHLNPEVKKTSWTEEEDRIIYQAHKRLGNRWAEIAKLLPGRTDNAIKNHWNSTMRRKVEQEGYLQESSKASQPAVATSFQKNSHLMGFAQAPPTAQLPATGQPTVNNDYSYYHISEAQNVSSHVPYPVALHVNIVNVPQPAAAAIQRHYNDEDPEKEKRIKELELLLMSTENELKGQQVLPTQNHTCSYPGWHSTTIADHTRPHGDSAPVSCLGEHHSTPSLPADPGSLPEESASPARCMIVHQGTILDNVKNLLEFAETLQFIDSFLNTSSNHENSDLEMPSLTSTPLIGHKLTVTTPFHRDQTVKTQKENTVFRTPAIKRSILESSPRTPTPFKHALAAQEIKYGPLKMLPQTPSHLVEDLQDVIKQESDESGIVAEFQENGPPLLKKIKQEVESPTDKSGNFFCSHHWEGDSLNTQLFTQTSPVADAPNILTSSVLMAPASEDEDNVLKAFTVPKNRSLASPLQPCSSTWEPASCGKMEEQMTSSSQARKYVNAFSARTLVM

CCCOC(=O)CCCCC(=O)OCCC
outcome [1]: inactive
outcome [2]: inactive
outcome [3]: inactive
outcome [4]: inactive
outcome [5]: inactive
outcome [6]: inactive
outcome [7]: inactive
outcome [8]: inactive
outcome [9]: inactive
outcome [10]: inactive
outcome [11]: inactive
outcome [12]: inactive

CC(=O)OC1C2(C)CCC(C2)C1(C)C (centres undefined)
outcome [1]: inactive
outcome [2]: inactive
outcome [3]: inactive
outcome [13]: inactive
outcome [5]: inactive
outcome [6]: inactive
outcome [7]: inactive
outcome [8]: inactive
outcome [9]: inactive
outcome [10]: inactive
outcome [11]: inactive
outcome [14]: inactive

O=C(Oc1ccccc1)c1ccc2ccccc2c1O
outcome [1]: inactive
outcome [3]: inactive
outcome [15]: inactive
outcome [13]: inactive
outcome [4]: inactive
outcome [5]: inactive
outcome [6]: inactive
outcome [7]: inactive
outcome [8]: inactive
outcome [9]: inactive
AC50 [10]: 100 µM (active)
AC50 [14]: 49 µM (active)

O=C(O)CC(C(=O)O)C(CC(=O)O)C(=O)O (centres undefined)
outcome [16]: inactive
outcome [3]: inactive
outcome [13]: inactive
outcome [4]: inactive
outcome [6]: inactive
outcome [7]: inactive
outcome [8]: inactive
outcome [9]: inactive
outcome [10]: inactive
outcome [11]: inactive
outcome [14]: inactive
outcome [12]: inactive

CCCCC(CC)CCC(CC(C)C)OS(=O)(=O)O (centres undefined)
outcome [16]: inactive
outcome [3]: inactive
outcome [13]: inactive
outcome [4]: inactive
outcome [5]: inactive
outcome [6]: inactive
outcome [7]: inactive
outcome [8]: inactive
outcome [9]: inactive
AC50 [11]: 100 µM (active)
outcome [14]: inactive
outcome [12]: inactive

CC/C=C\C/C=C\C/C=C\CCCCCCCC(=O)O
outcome [16]: inactive
outcome [2]: inactive
outcome [3]: inactive
outcome [13]: inactive
outcome [4]: inactive
outcome [6]: inactive
outcome [7]: inactive
outcome [8]: inactive
outcome [9]: inactive
AC50 [11]: 48.2 µM (active)
outcome [14]: inactive

C#CC1(O)CC[C@H]2[C@@H]3CCC4=CCCC[C@@H]4[C@H]3CC[C@@]21C (some centres undefined)
outcome [16]: inactive
AC50 [2]: 1.46 µM (active)
AC50 [3]: 1.81 µM (active)
outcome [4]: inactive
outcome [6]: inactive
outcome [7]: inactive
outcome [8]: inactive
outcome [9]: inactive
outcome [10]: inactive
AC50 [11]: 22 µM (active)
outcome [14]: inactive
AC50 [12]: 33.4 µM (active)
AC50 [17]: 8.34 µM (active)
AC50 [18]: 9.84 µM (active)
AC50 [19]: 10.4 µM (active)
AC50 [20]: 11.1 µM (active)

C=CCCCCCCCCC(=O)OCCCC
outcome [16]: inactive
outcome [3]: inactive
outcome [15]: inactive
outcome [4]: inactive
outcome [5]: inactive
outcome [6]: inactive
outcome [8]: inactive
outcome [9]: inactive
outcome [10]: inactive
outcome [11]: inactive
outcome [14]: inactive
outcome [12]: inactive

CCCCCCCCCCC=CC#N
outcome [16]: inactive
outcome [2]: inactive
outcome [4]: inactive
outcome [5]: inactive
outcome [6]: inactive
outcome [7]: inactive
outcome [8]: inactive
outcome [9]: inactive
outcome [10]: inactive
AC50 [11]: 114 µM (active)
outcome [14]: inactive
outcome [12]: inactive

CCC(Cc1ccccc1)(C(=O)c1ccc(N2CCOCC2)cc1)N(C)C (centres undefined)
outcome [16]: inactive
AC50 [2]: 23.3 µM (active)
AC50 [3]: 27.5 µM (active)
outcome [4]: inactive
AC50 [5]: 41 µM (active)
outcome [6]: inactive
AC50 [7]: 30.3 µM (active)
outcome [8]: inactive
outcome [9]: inactive
outcome [10]: inactive
AC50 [11]: 37.2 µM (active)
outcome [14]: inactive
outcome [12]: inactive
